This is a sample that favours compounds with a hit; in the whole collection about 10% have one here.
MmCpn inh: M. maripaludis TRiC chaperonin inhibition; 330,000 tested, 0.031% active; purified Mm-Cpn ATPase, ADP Transcreener TR-FRET; Potency, µM (series often up to 76.9 µM), inactives show at the top dose activity, negative = inhibition, actives largely listed as inhibitors; also: potency is read from the fitted curve at half-maximal effect; nearly all actives have a fitted effect of over 80% in size
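Purified archaeal Mm-CPN (25nM final) preincubated 10 min at 37degC with compound, then 10uM ATP for 30 min at 37degC; ADP measured by HTRF Transcreener TR-FRET; buffer 30 mM TRIS pH 7.4, 100mM KCl, 5mM MgCl2, 1mM DTT.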
PLK1 PBD block: blocks phosphopeptide binding to human PLK1 polo-box domain; P53350; 360,000 tested, 2.8% active; Plk1 PBD binding of FITC phosphopeptide, fluorescence polarization; Potency, µM, inactives show max response, negative = inhibition, actives largely listed as inhibitors; AID 720504; also: potency is read from the fitted curve at half-maximal effect; series mostly up to about 57 µM; nearly all actives have a fitted effect of over 65% in size
VDR inhibitor: inhibitors of human vitamin D receptor | P11473 | Potency, µM, for the others: max response, negative = inhibition, hits mostly inhibitors | 400,000 tested, 0.93% active | AID 504847 | VDR-SRC2-3 peptide fluorescence polarization, 2 h; also: potency is read from the fitted curve at half-maximal effect
Target sequence (P11473 whole entry, looked up): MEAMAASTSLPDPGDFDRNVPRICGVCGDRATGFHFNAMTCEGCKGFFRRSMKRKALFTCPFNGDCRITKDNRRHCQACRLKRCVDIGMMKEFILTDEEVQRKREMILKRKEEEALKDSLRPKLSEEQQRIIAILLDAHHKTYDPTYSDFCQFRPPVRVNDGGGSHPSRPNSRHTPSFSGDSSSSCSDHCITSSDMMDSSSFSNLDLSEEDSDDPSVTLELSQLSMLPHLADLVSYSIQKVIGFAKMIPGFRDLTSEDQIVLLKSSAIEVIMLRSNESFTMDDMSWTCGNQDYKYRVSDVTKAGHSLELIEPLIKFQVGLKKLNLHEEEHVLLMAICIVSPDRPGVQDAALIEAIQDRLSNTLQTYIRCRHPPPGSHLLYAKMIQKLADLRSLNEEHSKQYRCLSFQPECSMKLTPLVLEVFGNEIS
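The screen uses fluorescence polarization to detect compounds that interfere with recruitment of the SRC2-3 coactivator peptide to VDR; plates are read after 2 h at room temperature.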
CCT chaperon mod: changes cytosolic chaperonin activity; purified chaperonin ATPase assay, HTRF ADP detection, 30 min; activity change, % (test concentration not listed), hits read low; 360,000 tested, 0.3% active; AID 651819; in the data active = activity change below about -30%
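TRiC (40 or 20 nM final, by batch activity) in 30 mM Tris pH 7.4, 100 mM KCl, 5 mM MgCl2, 1 mM DTT was treated with compound at 76 uM single dose, then 10 uM ATP, 30 min at 37 °C. ADP was read by HTRF Transcreener.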
G9a block: blocks human histone lysine methyltransferase G9a; Q96KQ7; G9a H3K9 monomethylation, AlphaScreen, 2 h; Potency, µM (titrated, usually from 102 µM), inactives show at the highest dose activity, negative = inhibition, hits mostly inhibitors; 350,000 tested, 8.8% active; also: potency is read from the fitted curve at half-maximal effect; nearly all actives have a fitted effect of over 75% in size
Target sequence (Q96KQ7 913-1193 limits assumed): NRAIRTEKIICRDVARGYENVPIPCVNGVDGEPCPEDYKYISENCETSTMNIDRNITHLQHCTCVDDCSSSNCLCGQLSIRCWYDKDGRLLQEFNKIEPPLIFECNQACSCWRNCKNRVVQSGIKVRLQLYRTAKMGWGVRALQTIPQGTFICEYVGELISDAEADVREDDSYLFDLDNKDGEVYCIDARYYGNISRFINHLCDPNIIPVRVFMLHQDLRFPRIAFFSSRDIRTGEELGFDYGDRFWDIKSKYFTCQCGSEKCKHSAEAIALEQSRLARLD
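Readings reflect AlphaScreen signal from monomethyl-H3K9 antibody detection. HMT at 20 nM; substrate b-H3K9 500 nM; cofactor SAM 20 uM; 2 h RT reaction; compounds tested as titrations in qHTS with 15 min preincubation.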
Sfp PPTase inh: Sfp phosphopantetheinyl transferase inhibition; Q9F4F7; Biochemical Sfp PPTase activity, qHTS; Potency, µM, for inactives: largest response in the series, negative = inhibition, hits mostly inhibitors; 310,000 tested, 3.5% active;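 also: the enzyme is Sfp with the accession as filed and its product quenches rhodamine fluorescence; potency is read from the fitted curve at half-maximal effect; 0% = enzyme reaction without inhibitor and -100% = no enzyme wells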
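Fluorescence-quenching assay: 15 nM Sfp-PPTase preincubated 15 min at room temperature with compound, then 5 uM rhodamine-CoA and 12.5 uM BHQ-2-labelled YbbR peptide added. Fluorescence (ex 525/em 598 nm) read at start and after 30 min; difference gives rate.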
* marks the source's active call; other numbers are inactive results; ? = inconclusive; . = no result shown; ! = not active in a repeat; [ ] = another dose, or the depositor's remark. Unless noted, calls follow the shape of the dose curve; as a rule, active = well fitted curve in the direction sought with a large enough effect; inconclusive = small, poorly fitted or top-dose-only effect, or another doubt; inactive = no such curve, though single readings can be large; an effect the other way counts as inactive or inconclusive. Unless noted, % is scaled to controls: 0 for no effect and ±100 for the full control effect.

SMILES	MmCpn inh	PLK1 PBD block	VDR inhibitor	CCT chaperon mod	G9a block	Sfp PPTase inh
Cc1ccc(C)c(OCC(O)CN2C(C)CCCC2C)c1 (stereo unspecified)	1%	12µM*	-12%	0	7%[59 µM]	-7%
CCN(CCCNC(=O)C1CCN(S(=O)(=O)N2CCC3(CC2)OCCO3)CC1)c1ccccc1	-3%	-2%	-9%	0	?	14%
Cc1ccc(-n2c(SCC(=O)N3CCCc4ccccc43)nc3c([nH]c4ccccc43)c2=O)cc1	.	.	-1%	.	-8%[59 µM]	.
COc1ccc(N(C(=O)COc2ccc(C)cc2)S(=O)(=O)c2ccc(C)cc2)cc1	-1%	-6%	7%	-1	8%[59 µM]	-4%
CN(C)CCCNS(=O)(=O)c1ccc(N2CCC(c3ccc(Cl)cc3)=N2)cc1	-9%	.	.	.	98%[59 µM]	?
Cc1cc(C)nc(NC(=S)NC(=O)c2ccccc2F)n1	.	-4%	6%	-2	.	.
ClCc1csc(N/N=C/c2cccs2)n1	-6%	.	.	.	?	45µM*
CC1=C(C(=O)OCc2ccccc2)C(c2ccc([N+](=O)[O-])cc2)NC(=O)N1CCCCCC(=O)O (stereo unspecified)	-2%	-3%	-10%	-2	?	45µM*!
N#Cc1ccccc1NC(=O)C(=O)NCCc1csc(-c2ccc(C(F)(F)F)cc2)n1	.	.	2%	.	4%[59 µM]	.
COc1cccc(N2CC(C(=O)Nc3nnc(SCC(=O)N4CCOCC4)s3)CC2=O)c1 (stereo unspecified)	1%	-21%	-12%	1	-10%	-21%
O=C1Nc2ccccc2N2CCCC12 (stereo unspecified)	-1%	.	.	.	20µM*	-11%
COc1ccc(OCC(=O)N2c3ccc(C)cc3C3CN(C)CCC32)cc1 (stereo unspecified)	-3%	0%	9%	2	8%	16%
Oc1ccc(Cl)cc1Nc1nc(NCC2CCCO2)c2ccccc2n1 (stereo unspecified)	.	.	4%	.	.	.
CCC1Sc2ccc(S(=O)(=O)Nc3ccc(OC)cc3)cc2NC1=O (stereo unspecified)	1%	2%	2%	-2	.	-14%
Cc1ccc(CNC(=O)CN2C(=O)C3CCCCN3c3ccc(C(=O)N4CCCC4)cc32)cc1 (stereo unspecified)	.	.	5%	.	1%[59 µM]	.
CCOC(=O)C1=C(CSc2nc(CC)c(C)cc2C#N)OC(N)=C(C#N)C1c1ccccc1 (stereo unspecified)	-1%	-22%	2%	-6	40µM*	?
O=C(Nc1cc2c(cc1C(=O)c1ccccc1Br)OCCO2)c1cccc(Cl)c1	.	.	-6%	.	-1%[59 µM]	.
COc1ccc(Cn2c(C(=O)O)c(CNCc3ccco3)c3ccc(OC)cc32)cc1	.	.	-7%	.	-9%[59 µM]	.
COc1ccc(-c2nnc(SCC(=O)Nc3cccc(C(F)(F)F)c3)s2)cc1	.	.	7%	.	10%[59 µM]	.
Cc1ccc(Cn2c(C)c3cnn(CC(=O)N4CCN(c5ccc(F)cc5)CC4)c(=O)c3c2C)cc1	.	.	9%	.	?	.
CC1=C(C(=O)c2ccccc2)C(c2ccc(OC(F)F)cc2)NC(=S)N1 (stereo unspecified)	-2%	24µM*	?	-1	-2%	0%
CCN1C(=O)[C@@H]2Cc3c([nH]c4ccccc34)C(c3ccc(OC)cc3)N2C1=S (stereo partly specified)	-4%	9%	-13%	-1	35µM*	11%
CCOc1cc2[nH]c(=O)n(CCCCC(=O)N3CCN(c4ccccc4)CC3)c(=O)c2cc1OCC	.	.	-2%	.	-1%[59 µM]	.
O=C(c1ccccc1)N1c2nc(-c3ccco3)nn2C2(CCCCC2)[C@@H]2CCCC[C@@H]21	.	.	-9%	.	-15%[59 µM]	.
CCc1ccc2[nH]c(=O)c(CN(Cc3ccccc3)Cc3nnnn3Cc3ccccc3)cc2c1	.	.	-10%	.	.	.
SMILES	MmCpn inh	PLK1 PBD block	VDR inhibitor	CCT chaperon mod	G9a block	Sfp PPTase inh
CS(=O)(=O)c1ccc(-c2nnc(NC(=O)c3ccco3)o2)cc1	1%	-5%	15%	0	13µM*	.
CCOC(=O)c1c(C)[nH]c(C)c1C(=O)COc1ncnc2ccccc12	-2%	12µM*	?	-5	?	11%
COc1ccc(CC(=O)NCc2ccc3c(c2)OCO3)cc1	-4%	24µM*	5%	0	-4%	5%
Fc1ccccc1N1CCN(Cc2cccnc2)CC1	0%	-1%	0%	2	28µM*	-4%
COc1ccc(-c2n[nH]c(=S)n2-c2cc(OC)ccc2OC)cc1	0%	-2%	3%	-2	2.8µM*	79µM*
c1ccc(CN(CC2=NCCN2)c2ccccc2)cc1	0%	-13%	10%	-1	-3%[59 µM]	4%
COc1ccc(CNC(=O)Cn2ccc3cc(S(=O)(=O)N4CCCCCC4)ccc32)cc1OC	.	.	0%	.	-2%[59 µM]	.
CC1=C(C(=O)O)N2C(=O)C(NC(=O)c3ccccc3Cl)C2SC1 (stereo unspecified)	1%	?	-4%	0	1.8µM*	8.9µM*
COc1ccc(/C=C/c2cc(O)cc(O[C@H]3OC(CO)C(O)C(O)C3O)c2)cc1 (stereo partly specified)	.	.	3%	.	.	12%
Cc1ccc(Nc2c(-c3ccc(C)o3)nc3ncccn23)cc1	-8%	-4%	-7%	0	.	11µM*
CSc1nsc(SC)c1C(=O)NCCNS(=O)(=O)c1ccc(C)cc1	-1%	-9%	-3%	-2	2.8µM*	50µM*
COc1ccc(CNC(=O)CN2N=C(c3ccc(Cl)cc3)CCC2=O)cc1	.	.	-7%	.	-15%[59 µM]	.
COc1ccc2[nH]cc(CCNc3ncnc4ccc(-c5cccc(C#N)c5)cc34)c2c1	.	.	-1%	.	0%[0.501 µM]	-22%
CCOc1ccccc1CNC(=O)c1cnc2sc(N3CCC(C)CC3)nn2c1=O	.	.	0%	.	-7%[59 µM]	.
CC(=O)c1c(C)[nH]c(-c2ccccc2)nc1=S	0%	?	-6%	-11	3.5µM*	-21%
CCN1CCN(CC(=O)Nc2ccc(C)c(Br)c2)CC1	1%	1%	6%	0	45µM*	?
Cc1ccc(-c2c3c([nH]c(=S)c2C#N)CCCC3)o1	-4%	12µM*	?	0	4.5µM*	8.9µM*
Cc1nc(-c2ccccc2)sc1CCNC(=O)C(=O)Nc1ccc2c(c1)OCO2	.	.	9%	.	2%[59 µM]	.
Cc1ccc2[nH]c(=O)c(C(c3nnnn3CC3CCCO3)N3CCc4ccccc4C3)cc2c1 (stereo unspecified)	-2%	-30%	1%	1	2µM*	22µM*
COc1cc(/C=N/NC(=O)CCOc2ccccc2C)cc(Br)c1O	0%	-18%	16%	-8	50µM*	-14%
O=C1C=CC(=O)c2c(O)c(N3CCN(CCO)CC3)c(Cl)c(O)c21	.	12µM*	8.9µM*	-2	.	.
Brc1ccc(-c2cn3c(n2)SCC3)cc1	1%	-15%	4%	-1	.	2%
CCC(C)(C)NC(=O)C(c1ccccn1)N(C(=O)c1csnn1)c1ccc(C)cc1 (stereo unspecified)	-1%	-6%	-1%	-34*	20%	17%
c1ccc2c(CN3CCOCC3)c3ccccc3c(CN3CCOCC3)c2c1	-4%	-10%	3%	0	?	-13%
Cc1cccc(-c2nc3c4ccccc4nc(N4CCN(c5ccccc5F)CC4)n3n2)c1	.	.	-2%	.	?	.

High-throughput results deposited in PubChem by National Center for Advancing Translational Sciences (NCATS).
